Records with an inconclusive call do not appear. Activity calls are given as the source filed them. Unless noted, calls come from the whole dose curve; as a rule, active = well fitted cell-killing curve with a large enough effect; inconclusive = small, poorly fitted or top-dose-only effect, or effect the other way; inactive = no such curve, though single readings can be large or run the other way.
Assays:
[1] = Quantitative High-Throughput drug screen in 47 multiple myeloma cell lines against the NCATS MIPE library collection: OPM1_PLB cell viability assay (AID 1918989); note: nearly all actives have a fitted effect of over 40% in size; note: potency is the fitted concentration of half-maximal effect
How it was run: (§1)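 Readout: median RLU from CellTiter-Glo after 5 min at room temperature. Preceding step was 48 h drug treatment of 500 cells/well at 37 °C, 5% CO2, with DMSO-only and media-only control wells.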

[2] = Quantitative High-Throughput drug screen in 47 multiple myeloma cell lines against the NCATS MIPE library collection: XG1_PLB cell viability assay (AID 1919866); note: nearly all actives have a fitted effect of over 35% in size
How it was run: as §1

[3] = Quantitative High-Throughput drug screen in 47 multiple myeloma cell lines against the NCATS MIPE library collection: UTMC2_PLB cell viability assay (AID 1919868); conditions: CellTiter-Glo ATP luminescence, 48 h; viability (% of DMSO control): at 45.8 µM (top of the series); note: nearly all actives have a fitted effect of over 55% in size
How it was run: as §1

[4] = Quantitative High-Throughput drug screen in 47 multiple myeloma cell lines against the NCATS MIPE library collection: OPM2_DSMZ cell viability assay (AID 1919872); note: nearly all actives have a fitted effect of over 30% in size; note: potency is the fitted concentration of half-maximal effect
How it was run: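 We plated 500 myeloma cells per well, pinned in MIPE 4.0 compounds, and incubated for 48 hours at 37C. ATP was then quantified with CellTiter-Glo, with DMSO and media-only wells defining 100% and 0%.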

[5] = Quantitative High-Throughput drug screen in 47 multiple myeloma cell lines against the NCATS MIPE library collection: KMS11_JCRBsus cell viability assay (AID 1919873); note: nearly all actives have a fitted effect of over 50% in size; note: potency is the fitted concentration of half-maximal effect
How it was run: as §1

[6] = Quantitative High-Throughput drug screen in 47 multiple myeloma cell lines against the NCATS MIPE library collection: KMS28BM_JCRB cell viability assay (AID 1919874); note: nearly all actives have a fitted effect of over 35% in size; note: potency is the fitted concentration of half-maximal effect
How it was run: as §1

[7] = qHTS for identification of novel therapeutic agents for treatment of microphthalmiaassociated transcription factor (MiT) renal cell carcinoma (RCC) (AID 1963991); conditions: CellTiter-Glo, 48 h, stronger effect = lower value
How it was run: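 Three TFE3-fusion RCC cell lines (UOK109, UOK124, UOK145), 500 cells/well, were exposed to the 1912-compound MIPE 4.0 library for 48 hours at 37 C. Viability was read by CellTiter-Glo luminescence, normalised to DMSO (100%) and empty wells (0%), with 11-concentration curve fits.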

[8] = Quantitative High-Throughput drug screen in 47 multiple myeloma cell lines against the NCATS MIPE library collection: XG6_PLB cell viability assay (AID 1919865); note: nearly all actives have a fitted effect of over 40% in size; note: potency is the fitted concentration of half-maximal effect
How it was run: as §1

[9] = Quantitative High-Throughput drug screen in 47 multiple myeloma cell lines against the NCATS MIPE library collection: VP6_DJ cell viability assay (AID 1919867); note: nearly all actives have a fitted effect of over 40% in size; note: potency is the fitted concentration of half-maximal effect
How it was run: as §1

[10] = Quantitative High-Throughput drug screen in 47 multiple myeloma cell lines against the NCATS MIPE library collection: PCM6_Riken cell viability assay (AID 1919870); note: nearly all actives have a fitted effect of over 30% in size; note: potency is the fitted concentration of half-maximal effect
How it was run: as §1

[11] = Quantitative High-Throughput drug screen in 47 multiple myeloma cell lines against the NCATS MIPE library collection: RPMI8226_ATCC cell viability assay (AID 1919871); note: nearly all actives have a fitted effect of over 30% in size
How it was run: as §1

[12] = qHTS drug screen for cell cycle checkpoint inhibitors in PARPi-resistant BRCA-mutant ovarian cancer cell lines. (AID 1963452; calls by dose curve); conditions: PEO1/OlaR viability, CellTiter-Glo luminescence, 96 h, stronger effect = lower value
How it was run: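 PEO1, PEO4 and PEO1/OlaR ovarian cancer cells, 600 per well, exposed 96 h at 37C to a dilution series. Viability read by CellTiter-Glo luminescence, normalized to DMSO and empty wells; activity summarized as Z-AUC.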

[13] = Quantitative High-Throughput drug screen in 47 multiple myeloma cell lines against the NCATS MIPE library collection: SKMM1_PLB cell viability assay (AID 1919863); conditions: SKMM1 myeloma viability, CellTiter-Glo ATP, 48 h; viability: stronger effect = lower value; note: nearly all actives have a fitted effect of over 35% in size; note: potency is the fitted concentration of half-maximal effect
How it was run: as §1

[14] = Quantitative High-Throughput drug screen in 47 multiple myeloma cell lines against the NCATS MIPE library collection: U266_ATCC cell viability assay (AID 1919864); note: nearly all actives have a fitted effect of over 35% in size; note: potency is the fitted concentration of half-maximal effect
How it was run: as §1

[15] = TFE3-RCC UOK109 viability, measured here: UOK109 Z-AUC
[16] = TFE3-RCC viability, measured here: UOK124 Z-AUC
[17] = TFE3-RCC viability, measured here: UOK145 Z-AUC
[18] = measured here: PEO1 parental Z-AUC

Structure (SMILES) | Potency [1] | Potency [2] | Potency [3] | Potency [4] | Potency [5] | Potency [6] | z-score [7, 15] | z-score [7, 16] | z-score [7, 17] | Potency [8] | Potency [9] | Potency [10] | Potency [11] | Z-AUC [12] | Z-AUC [12, 18] | Z-AUC ([12]; measured here: PEO4 Z-AUC) | viability [13] | Potency [14] | Potency [13]
O=C1CCC[C@@H]2[C@H]3CCCN4CCC[C@@H](CN12)[C@@H]34 | inactive | inactive | inactive | inactive | inactive | inactive | – | – | – | – | – | – | – | – | – | – | – | – | –
Oc1ccc2c3c1O[C@H]1c4[nH]c5c(c4C[C@@]4(O)[C@@H](C2)N(CC2CC2)CC[C@]314)C[C@@]1(O)[C@H]2Cc3ccc(O)c4c3[C@@]1(CCN2CC1CC1)[C@H]5O4 | inactive | inactive | – | inactive | inactive | inactive | 0.682 | 0.462 | 0.385 | – | – | – | – | – | – | – | – | – | –
CCOC(=O)c1c(C(C#N)=CN)c2ccc(Cl)c(Cl)c2n1C | inactive | – | inactive | inactive | – | inactive | – | – | – | inactive | inactive | inactive | inactive | 0.895 (inactive) | 0.557 | 0.414 | – | – | –
O=c1cccc2n1CC1CNC[C@H]2C1 | 20.9 µM (active) | – | – | inactive | 6.62 µM (active) | 5.26 µM (active) | – | – | – | – | 13.2 µM (active) | 20.9 µM (active) | inactive | 1.36 (inactive) | 1.98 | 1.69 | 142% (inactive) | 20.9 µM (active) | –
O=C(NCC1CCOCC1)c1cnc(Nc2ccc(Cl)cc2Cl)nc1C(F)(F)F | inactive | – | – | inactive | inactive | inactive | – | – | – | – | 6.62 µM (active) | – | inactive | 1.22 (inactive) | 0.764 | 1.04 | 104% (inactive) | 8.33 µM (active) | –
O=C(N[C@H]1CN2CCC1CC2)c1ccc(Cl)cc1 | inactive | – | – | inactive | – | inactive | – | – | – | 8.33 µM (active) | 7.43 µM (active) | – | – | -0.714 (inactive) | 0.355 | -0.659 | – | 4.18 µM (active) | –
CN(C)[C@@H]1C(=O)C(C(N)=O)=C(O)[C@@]2(O)C(=O)C3=C(O)c4c(O)cccc4[C@@](C)(O)[C@H]3[C@H](O)[C@@H]12 | inactive | – | – | 20.9 µM (active) | inactive | inactive | 2.05 | 0.404 | 0.671 | – | 23.5 µM (active) | – | – | -0.415 (inactive) | -0.31 | 0.0838 | – | 18.7 µM (active) | 14.8 µM (active)
C[C@@H]1[C@H](O)[C@@H](C)C=CC=CCCC=CC=CC=CC=C[C@H](O[C@H]2O[C@@H](C)[C@H](O)[C@@H](N)[C@@H]2O)CC2O[C@](O)(C[C@@H](O)[C@H](O)CC[C@@H](O)C[C@@H](O)C[C@@H](O)CC(=O)O[C@H]1C)C[C@H](O)[C@H]2C(=O)O | – | inactive | – | inactive | inactive | inactive | 0.777 | 0.659 | -1.57 | – | inactive | – | – | – | – | – | 120% (inactive) | inactive | –

From PubChem BioAssay (NCATS)
